Measurements: PubChem BioAssay (NCATS)
Records with an inconclusive call do not appear. Calls of active or inactive are those of the source. The call rests on the fitted dose curve; in most records, active means well fitted curve in the direction sought with a large enough effect; inconclusive means small, poorly fitted or top-dose-only effect, or another doubt; inactive means no such curve, though single readings can be large; an effect the other way counts as inactive or inconclusive.

Columns and labels:
[1] = MultiTox-Fluor Cytotoxicity Assay - LYMP1-001 - Dead Cells (AID 946);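 further: cells exposed to compound for 16 h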
Procedure, shortened: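 AC50 from Hill fit of concentration-response; data normalized to DMSO (basal) and 15 uM tetraoctylammonium bromide (100%). LYMP1-001 lymphoblastoid cells, 2500/well, 16 hr compound at 37 C; dead-cell protease fluorescence, Ex/Em 485/520.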

[2] = MultiTox-Fluor Cytotoxicity Assay - LYMP1-001 - Live Cells (AID 947)
[3] = Cell Viability - LYMP1-002 - Assay at 16 hr (AID 948)
Procedure, shortened: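 Acute cytotoxicity is scored as a concentration-dependent fall in intracellular ATP in a human lymphoblastoid line (LYMP1-002) after 16 hr compound exposure at 37 C, measured by luciferase luminescence.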

[4] = MultiTox-Fluor Cytotoxicity Assay - LYMP1-002 - Live Cells (AID 955);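 further: cells exposed to compound for 16 hours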
Procedure, shortened: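 Read-out is live-cell protease activity (cell-permeant GF-AFC substrate, fluorescence Ex/Em=405/510), where a decrease indicates acute toxicity. Human lymphoblastoid cells were treated 16 hours at 37 C in a concentration series, and AC50 values came from standard Hill modelling.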

[5] = MultiTox-Fluor Cytotoxicity Assay - LYMP1-002 - Dead Cells (AID 960);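 further: cells exposed to compound for 16 h at 37 °C; nearly all actives have a fitted effect of over 60% in size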
Procedure, shortened: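 LYMP1-002 cells 2500/well; 5 hr 37 C pre-incubation; compound 16 hr 37 C; MultiTox-Fluor reagent 60 min RT; dead-cell fluor Ex/Em 485/520. Norm. to DMSO (0%) vs 15 uM tetraoctylammonium bromide (100%); Hill AC50.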

[6] = MultiTox-Fluor Cytotoxicity Assay - LYMP1-003 - Dead Cells (AID 961);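 further: cells exposed to compound for 16 h at 37 °C; nearly all actives have a fitted effect of over 70% in size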
Procedure, shortened: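 Human lymphoblastoid LYMP1-003 cells (2500/well) were treated with compounds for 16 hr at 37 C in complete medium. Dead-cell protease release was read by bis-AAF-R110 fluorescence (Ex/Em 485/520). AC50 came from Hill fits, normalized to DMSO and 15 uM tetraoctylammonium bromide.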

[7] = MultiTox-Fluor Cytotoxicity Assay - LYMP1-003 - Live Cells (AID 962);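 further: cells exposed to compound for 16 hours at 37 °C; cytotoxic hits lower the live-cell protease signal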
Procedure, shortened: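 qHTS, 1536-well; 2500 cells/well LYMP1-003; 5 hr 37 C settle; cpd 16 hr 37 C; MultiTox-Fluor reagent 60 min RT; live-cell protease fluor. 405/510; Hill-fit AC50; tetraoctylammonium bromide pos. ctrl.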

[8] = Cell Viability - LYMP1-003 - Assay at 24 hr (AID 963)
Procedure, shortened: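 Cells seeded at 2500/well, 5 hr at 37 C; compounds added; 24 hr at 37 C; CellTiter-Glo added, 30 min room temperature; luminescence read. Decrease in ATP taken as cytotoxicity, AC50 from Hill modelling.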

[9] = Cell Viability - LYMP1-003 - Assay at 40 hr (AID 964); further: series mostly up to about 92 µM; nearly all actives have a fitted effect of over 60% in size
Procedure, shortened: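 Cells were seeded at 2500 per well and incubated 5 hr at 37 C. Compounds were added across a concentration series and left 40 hr at 37 C. CellTiter-Glo was added for 30 min at room temperature before luminescence reading.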

[10] = Cell Viability - LYMP2-003 (AID 965);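 further: cells exposed to compounds for 24 h before reading; nearly all actives have a fitted effect of over 50% in size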
Procedure, shortened: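 Acute cytotoxicity is scored as a concentration-dependent drop in intracellular ATP, measured by luciferase luminescence in human lymphoblastoid cells treated for 24 hours at 37 C. AC50 values derive from Hill-equation modelling.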

[11] = Cell Viability - LYMP2-004 (AID 966); further: nearly all actives have a fitted effect of over 65% in size
Procedure, shortened: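 Cells seeded 2500/well, rested 5 hr at 37 C, dosed across a concentration series, incubated 24 hr at 37 C, then CellTiter-Glo added for 30 min at room temperature and luminescence read. Hill fitting gave AC50.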

[12] = Cell Viability - LYMP2-009 (AID 968); further: series mostly up to about 92 µM; nearly all actives have a fitted effect of over 55% in size
[13] = Cell Viability - LYMP2-011 (AID 969); further: nearly all actives have a fitted effect of over 60% in size
Procedure, shortened: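 2500 cells/well, 5 hr 37 C; compound added, 24 hr 37 C; CellTiter-Glo 30 min RT; luminescence. qHTS concentration-response, Hill-equation AC50. Tetraoctylammonium bromide positive control.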

[14] = Cell Viability - LYMP2-013 (AID 970); further: series mostly up to about 92 µM; nearly all actives have a fitted effect of over 55% in size
Procedure, shortened: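 qHTS; 2500 lymphoblastoid cells/well; 5 hr 37 C settle; cpd 24 hr 37 C; CellTiter-Glo, 30 min RT; luminescence. AC50 = Hill fit.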

[15] = Cell Viability - LYMP2-015 (AID 971); further: nearly all actives have a fitted effect of over 55% in size
Procedure, shortened: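 Luminescent ATP read-out (CellTiter-Glo) served as the viability measure after lymphoblastoid cells were exposed to compounds for 24 hours at 37 C. Concentration-response data were fitted with the Hill equation to give AC50.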

[16] = Cell Viability - LYMP2-017 (AID 972); further: series mostly up to about 92 µM; nearly all actives have a fitted effect of over 55% in size
Procedure, shortened: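 2500 cells/well, 5 h 37 C; cpd 24 h 37 C in complete medium; CellTiter-Glo, 30 min RT; luminescence (ATP). AC50 via Hill fit, qHTS.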

[17] = Cell Viability - LYMP2-023 (AID 975)
Procedure, shortened: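 2500 cells/well, 5 hr 37 C; cpd 24 hr 37 C; CellTiter-Glo, 30 min RT; luminescence. qHTS conc-response, Hill fit -> AC50. Pos ctrl tetraoctylammonium bromide.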

[18] = Cell Viability - LYMP2-025 (AID 976); further: series mostly up to about 92 µM
Procedure, shortened: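 Seed 2500 LYMP2-025 cells/well; 5 hr at 37 C; add compound; 24 hr at 37 C; add CellTiter-Glo; 30 min RT; read luminescence. AC50 from Hill-modelled concentration-response.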

[19] = Cell Viability - LYMP2-002 (AID 977);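 further: series mostly up to about 92 µM; compound exposure lasted 24 h at 37 °C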
Procedure, shortened: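 Human lymphoblastoid LYMP2-002 cells, 2500 per well, exposed to compounds for 24 h at 37 C in complete medium; viability read as intracellular ATP by CellTiter-Glo luminescence, AC50 from Hill fits.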

[20] = Cell Viability - LYMP2-006 (AID 978); further: series mostly up to about 92 µM; nearly all actives have a fitted effect of over 60% in size
Procedure, shortened: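 Concentration-dependent loss of intracellular ATP in a human lymphoblastoid line after 24 hr treatment at 37 C was measured by CellTiter-Glo luminescence, with AC50 values obtained from standard Hill-equation modelling.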

Measured: outcome

C[C@@H]1C[C@H]2[C@@H]3CCC4=CC(=O)C=C[C@]4(C)[C@@]3(F)[C@@H](O)C[C@]2(C)[C@@]1(O)C(=O)CO
inactive: all assays above
